Screens from PubChem.
Only some compounds are listed: those with a hit (about 2.7% of all), similar ones and a draw of the others.
HEK293 tox = cytotoxic in the GLP-1 receptor inverse agonist counter-screen; AID 624418; Potency, µM (doses to about 38.3 µM), for inactives: at the top dose activity change, negative = inhibition, usual class: inhibitors; HEK293 cAMP-luciferase reporter cells, luminescence, 24 h; 410,000 tested, 0.13% active;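 also: loss of luciferase light is scored as toxicity; % is scaled to controls: 0 for no effect and ±100 for the full control effect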
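Luminescence readout: signal drop marks cytotoxicity. Plated cells grew 12 h at 37 °C, 5% CO2, received 23 nL compound for 24 h, then got luciferase reagent, read after 12 min at RT.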
TrxR1 substrate = is turned over as a substrate by rat TrxR1; purified TrxR1 substrate turnover, NADPH consumption readout; 390,000 tested, 0.01% active; Potency, µM (top dose mostly 114 µM), without a hit: at the highest dose activity change, negative = substrate turnover; O89049; AID 588456; also: % is scaled to controls: 0 for no effect and ±100 for the full control effect; nearly all actives have a fitted effect of over 50% in size
Target sequence (O89049 whole entry, looked up): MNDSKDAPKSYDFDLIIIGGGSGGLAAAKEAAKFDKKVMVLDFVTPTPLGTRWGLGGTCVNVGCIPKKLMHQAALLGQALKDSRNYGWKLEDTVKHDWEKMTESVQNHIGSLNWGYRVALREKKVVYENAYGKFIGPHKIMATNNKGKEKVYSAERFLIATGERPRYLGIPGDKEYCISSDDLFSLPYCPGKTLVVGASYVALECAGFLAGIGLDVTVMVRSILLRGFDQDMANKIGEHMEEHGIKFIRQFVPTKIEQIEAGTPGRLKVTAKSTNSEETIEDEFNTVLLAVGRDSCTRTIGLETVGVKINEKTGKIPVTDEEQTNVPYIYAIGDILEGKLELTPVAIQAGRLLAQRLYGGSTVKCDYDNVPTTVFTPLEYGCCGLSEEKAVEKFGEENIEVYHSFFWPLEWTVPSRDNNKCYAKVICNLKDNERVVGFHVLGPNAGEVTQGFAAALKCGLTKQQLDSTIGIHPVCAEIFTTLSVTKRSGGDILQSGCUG
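Rat TrxR1, dispensed at 90 nM, was prereduced with 400 uM NADPH (final) for 5 min at ~22 deg C, then incubated with compound 15 min before 400 uM selenite. A first-read NADPH fluorescence drop versus no-compound background flagged substrates.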
GLP1R ag = agonists of human GLP-1 receptor | 380,000 tested, 0.007% active | Potency, µM (top dose mostly 45.6 µM), for the others: at the highest dose activation, actives largely listed as activators | HEK293 GLP-1R CRE-luciferase, luminescence, 4-6 h; cells express a hypersensitive GLP-1R form | AID 624172 | P43220; also: % of control where 0% means no effect
IDH1 R132H inh = inhibitors of human mutant IDH1 R132H | O75874 | IDH1-R132H enzyme, NADPH consumption, diaphorase/resazurin fluorescence | Potency, µM (highest dose often 76.6 µM), without a hit: at the highest dose activity change, negative = inhibition, actives largely listed as inhibitors | 390,000 tested, 0.093% active; also: % is scaled to controls: 0 for no effect and ±100 for the full control effect; nearly all actives have a fitted effect of over 65% in size
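IDH1-R132H (0.5 ug/mL dispensed) in pH 7.5 Tris buffer was preincubated 30 min with compound, then given a substrate mix of 0.016 mM NADPH and 2 mM alpha-KG for 80 min at room temperature; remaining NADPH was read by diaphorase/resazurin fluorescence.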
GLP1R inv ag = acts as inverse agonist at human GLP-1 receptor; P43220; HEK293 GLP-1R CRE-luciferase, luminescence, 24 h; GLP-1R form is constitutively active; Potency, µM (highest dose often 38.3 µM), for the others: at the top dose activity change, negative = inhibition, actives largely listed as inhibitors; 410,000 tested, 1.6% active; AID 624417; also: % is scaled to controls: 0 for no effect and ±100 for the full control effect; nearly all actives have a fitted effect of over 55% in size
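Assay principle: reduced luminescence from a cAMP-responsive reporter in HEK293 cells co-expressing a constitutively active GLP-1R. Conditions: 24 hr compound incubation, 37 deg C, 5% CO2.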
rTrxR1 inhibitor = inhibitors of rat thioredoxin reductase 1 | recombinant rTrxR1, NADPH fluorescence consumption, selenite substrate | Potency, µM (series often up to 114 µM), for inactives: at the highest dose activity change, negative = inhibition, most hits filed as inhibitors | 390,000 tested, 1% active; also: % is scaled to controls: 0 for no effect and ±100 for the full control effect; nearly all actives have a fitted effect of over 65% in size
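Rat TrxR1 (90 nM in the dispensed reagent) was pre-reduced with 400 uM NADPH for 5 min at room temperature, then incubated with compound for 15 min. After 400 uM selenite was added, NADPH fluorescence (Ex 340/Em 450 nm) was followed for 8 min.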
* marks the source's active call; other numbers are inactive results; ? = inconclusive; · = no result given; [ ] = another dose, or the depositor's remark. Calls follow the shape of the dose curve; as a rule, active = well fitted curve in the direction sought with a large enough effect; inconclusive = small, poorly fitted or top-dose-only effect, or another doubt; inactive = no such curve, though single readings can be large; an effect the other way counts as inactive or inconclusive. Potency is read from the fitted curve at half-maximal effect.

SMILES	HEK293 tox	TrxR1 substrate	GLP1R ag	IDH1 R132H inh	GLP1R inv ag	rTrxR1 inhibitor
Cc1cccc(OC(=O)c2cccnc2)c1C	3.8%	-6.4%	1.9%	-1.7%	13.3%	7.6%
OCC1(Cc2ccccc2F)CCCN(Cc2c(F)ccc(F)c2F)C1 (configuration not stated)	13.3%	-8.9%	5.5%	-6.6%	11.2µM*	14.7%[57.1 µM]
Cc1ccc(CN2CCSc3ccc(C(=O)NCCCN4CCN(C)CC4)cc32)cc1	?	128.1%	29.9%	-9.3%	5.62µM*	20.2%
Cc1nc2ccccc2n1Cc1ccccc1	-3.7%	6.7%	5.8%	4.7%	-2.7%	18.8%
CCCCN(CC)CCCNC(=O)Cn1nc(CC)n2c(cc3sccc32)c1=O	2.9%	2.3%	·	-1.6%	-24.3%	3.6%
COc1ccc(-c2nnc(SCC(=O)Nc3ccc(C(C)=O)cc3)nc2-c2ccc(OC)cc2)cc1	16.2%	5.9%[57.1 µM]	·	-5.5%	0.4%	18.6%[57.1 µM]
CCOc1ccc(/C=C/c2ccc3ccccc3n2)cc1OCC	·	-8.4%	·	·	·	-14.6%
O=c1cc(-c2ccccc2)n2c(SCc3ccc(F)cc3)nnc2[nH]1	-1.5%	8.7%[57.1 µM]	·	4.5%	8.9%	5.9%[57.1 µM]
O=C(O)CCc1ccc(-c2ccc(Cl)cc2)o1	-4.5%	7.0%	18.0%	-5.3%	2.7%	17.8µM*
Cc1ccc(C)c(NS(=O)(=O)c2cc3c(cc2C)n(C)c(=O)c(=O)n3C)c1	-2.0%	2.5%	·	0.4%	9.1%	10.2%
COc1ccc(CCNC(=O)Cc2c(C)c3c(cc(C)c4c(C)c(C)oc43)oc2=O)cc1	-0.6%	-1.2%	·	-6.8%	3.5%	16.7%
CCn1nc(C)c(/C=N/NC(=S)Nc2ccc(Cl)cc2Cl)c1C	?	-10.8%	23.2%	-2.5%	3.98µM*	-13.7%
CC(C)(C)c1ccc(C(=O)NCC2CCCN2S(=O)(=O)c2ccccc2)cc1 (configuration not stated)	-20.5%	-1.4%	6.2%	0.0%	5.01µM*	5.4%
O=C(NCCCc1nc2ccccc2n1Cc1ccc(Cl)cc1)c1ccco1	9.8%	1.3%	·	·	-9.8%	-5.3%
Cc1ccc(SC[C@H](C)CN2CC[C@H](C(C)(C)C)CCC2=O)cc1	1.3%	-7.3%	10.1%	-2.0%	10µM*	4.2%
Cc1ccc2c(c1)/C(=C/c1ccccc1)C(=O)N2	-6.3%	-6.5%	8.6%	6.9%	?	-7.8%
Cc1cccc(NC2=CC(c3cccc(Br)c3)N(c3cccc(C)c3)C2=O)c1 (configuration not stated)	-1.4%	4.9%	·	2.8%	8.4%	?
Cn1c(SCC(=O)N2CCc3ccccc3C2)nnc1-c1ccncc1	-11.8%	12.2%[57.1 µM]	0.8%	0.6%	-1.9%	8.6%[57.1 µM]
C=C1NN(C(C)C(=O)O)C(=O)N1c1ccc(OCc2ccccc2)cc1 (configuration not stated)	·	7.5%	·	·	·	32.2%
Clc1ccc(-n2nnnc2Sc2ncnc3sccc23)cc1	?	-5.3%[57.1 µM]	-49.2%	0.1%	7.94µM*	?
Cc1cc(S(=O)(=O)N2CCN(CC(=O)N(C)Cc3ccccc3)CC2)ccc1Br	0.7%	-2.4%	5.4%	2.1%	8.91µM*	-5.3%
Cc1ccc(S(=O)(=O)CCC(=O)Nc2cc(Cl)ccc2-n2cncn2)cc1	-9.7%	5.1%	7.1%	-4.8%	9.4%	12.6µM*
Fc1ccc(CSc2nc3ccccc3[nH]2)c2ccccc12	-9.2%	7.1%[57.1 µM]	0.5%	-5.6%	10µM*	23.9%[57.1 µM]
Cc1cccc2sc(NC(=O)C3CSC4(C)CCC(=O)N34)nc12 (configuration not stated)	-2.3%	3.4%	1.4%	-0.6%	7.08µM*	13.0%
O=C(C1CCCN(S(=O)(=O)c2ccc(Cl)cc2)C1)N(Cc1cccs1)C1CC1 (configuration not stated)	-11.6%	9.1%[57.1 µM]	1.7%	0.4%	10µM*	8.6%[57.1 µM]
SMILES	HEK293 tox	TrxR1 substrate	GLP1R ag	IDH1 R132H inh	GLP1R inv ag	rTrxR1 inhibitor
CCCCCCCCCCCCCCCCCCN(CCCCCCCCCCCCCCCCCC)c1ccc(C=O)cc1	·	2.1%	·	·	·	1.0%
CC1CCCCN1C(=O)CSc1nc2ccccc2nc1Cc1ccc(Cl)cc1 (configuration not stated)	0.8%	0.5%[57.1 µM]	·	17.0%	5.01µM*	30.9%[57.1 µM]
O=C(O)Cc1sc(N/N=C\c2ccncc2)nc1-c1ccccc1	-16.1%	-7.9%	4.2%	-3.9%	21.8%	3.16µM*
CN1CC=C2C(C#N)=C(N)C(C#N)(C#N)C(CCc3ccccc3)C2C1 (configuration not stated)	121.3%	100.8%	-5.8%	41.4µM*	-0.2%	?
CC(c1ccccc1)C1C(C#N)=C(N)OC2=C1C(=O)CC(C)(C)C2 (configuration not stated)	0.0%	4.4%	6.6%	6.2%	-1.1%	3.5%
COc1cccc(CNC(C)(C)CO)c1OCc1ccc(Cl)cc1	-3.7%	3.9%	5.9%	-1.1%	11.2µM*	18.6%
CCOc1ccc2c(c1)c(=O)c(C(=O)c1ccc(C)cc1)cn2Cc1ccccc1OC	3.4%	-6.0%	·	-15.5%	-0.2%	12.9%
O=C1NC[C@H](Cc2ccccc2)N(C[C@@H]2CCCN2C[C@H](Cc2ccccc2)N2C[C@H](Cc3ccccc3)N(CCc3ccccc3)C(=O)C2=O)C1=O	?	·	-5.7%	·	?	·
Cc1cccc(NC(=O)Cn2c(=O)n(CC3CCC(C(=O)NCCc4ccccc4)CC3)c(=O)c3ccccc32)c1 (configuration not stated)	5.1%	-7.0%	1.0%	-2.1%	6.2%	-12.5%
O=C(Nc1ccc(Cl)cc1)/C(=C/c1cccc(O)c1)c1nc2ccccc2s1	-15.5%	-4.5%	-4.0%	-6.3%	2.82µM*	0.2%
Cc1ccccc1N=Cc1cccc(O)c1O	-26.7%	?	-24.6%	4.3%	38.9%	70.8µM*
CC(C)c1cc(C(C)C)c(S(=O)(=O)N2c3ccccc3[C@@]3(Br)C[C@H]4C(=O)N[C@@H](Cc5ccccc5)C(=O)N4[C@@H]23)c(C(C)C)c1	5.0%	-10.7%[57.1 µM]	-4.8%	11.0%	5.62µM*	15.9%[57.1 µM]
